Assay results published in PubChem BioAssay AID425 (Sanford-Burnham Center for Chemical Genomics, 2006).
Several values for one entry are separate records, joined by “and”; a condition that tells them apart may be missing. Equal entries are not always repeated. In all, about 110,000 compounds went through this assay and about 190 (0.17%) were called active. Rule as the data show it: active = inhibition above about 50%; inactive = the rest. The entries come from a sample that favours actives as a whole. Results with a measured potency or affinity are listed apart. Some structures have more than one record in an assay (separate samples or runs), and their calls can disagree.

target: Dual specificity protein phosphatase 6 (Rattus norvegicus) (UniProt Q64346); experiment: inhibition of rat DUSP6 enzyme activity – biochemical, in vitro, primary screen (AID 425); settings: recombinant MKP-3 phosphatase activity, fluorescence; at 20 µM; stronger effect = higher value;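 also: plate controls were vehicle for no effect and reference inhibitor for full effect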
Sequence (Q64346 whole entry, looked up): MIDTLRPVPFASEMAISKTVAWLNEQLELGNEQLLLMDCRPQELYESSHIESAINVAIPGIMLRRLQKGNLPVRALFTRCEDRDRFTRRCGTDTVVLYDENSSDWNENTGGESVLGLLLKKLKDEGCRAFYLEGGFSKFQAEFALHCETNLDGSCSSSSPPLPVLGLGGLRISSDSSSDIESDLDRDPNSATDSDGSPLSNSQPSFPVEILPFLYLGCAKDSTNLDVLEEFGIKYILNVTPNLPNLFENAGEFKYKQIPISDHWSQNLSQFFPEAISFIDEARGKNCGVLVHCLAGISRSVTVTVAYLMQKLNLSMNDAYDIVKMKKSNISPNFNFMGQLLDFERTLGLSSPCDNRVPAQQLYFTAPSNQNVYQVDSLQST

inhibition, active:
CCOc1ccc(N2C(=O)/C(=C/c3ccc(I)o3)C(=O)NC2=S)cc1 107%
O=C1/C(=C/c2ccccc2[N+](=O)[O-])SC(=S)N1Cc1ccco1 84.3%
C=CCN1C(=O)/C(=C\c2ccc([N+](=O)[O-])o2)C(=O)NC1=S 95.8%
O=c1[nH]c(=S)n(-c2ccccc2F)c(O)c1C=C1C=CC=N1 60.5%
COc1cccc2c(Cl)c(CC=C(Cl)Cl)c(C)nc12 74.2%
Cc1ccccc1C=Nc1ccc(O)cc1 112%
O=c1oc2cc(O)c([N+](=O)[O-])cc2cc1-c1csc(-c2cc3ccccc3oc2=O)n1 85.1%
O=C(NCC1CCCO1)c1cc2nc(-c3ccc([N+](=O)[O-])cc3)cc(C(F)(F)F)n2n1 (configuration not stated) 95.8%
CC1=CC(=O)C=C/C1=N/OC1=C(O/N=C2/C=CC(=O)C=C2C)C(=O)c2ccccc2C1=O 66%
Cc1cc([N+](=O)[O-])cc2c1NC(=O)C2=O 79.8%

inhibition, 72.9% (active) and -3.2% (inactive):
Cc1cc(=O)n2[nH]c(C)c(-c3ccccc3)c2n1

inhibition, inactive:
c1ccc2c(-n3cnnn3)cccc2c1 -8.8%
COc1cccc(C2/C(=C(\O)c3c(C)nc4c(C)cccn34)C(=O)C(=O)N2CCCN(C)C)c1 (configuration not stated) -2.7%
COc1cc(NC(=O)c2cc3nc(-c4ccccc4)cc(C)n3n2)c(OC)cc1Cl 10.6%
O=[N+]([O-])c1cccc(C2Nc3ccc4ccccc4c3C3C=CCC32)c1 (configuration not stated) 8.7%
C/C(=N\NC(=O)C1(C)CC1(Br)Br)c1ccc(Br)s1 (configuration not stated) 0.4%
COC(=O)c1ccccc1OCc1cccc(C)n1 -5.5%
COc1ccc(CCNC(=O)C2CCN(S(=O)(=O)N3CCCCC3)CC2)cc1OC -1.4%
CS(=O)(=O)N(CC(=O)NCc1ccccn1)c1ccc2c(c1)OCCO2 -1.1%
COC(=O)c1ccc(Nc2ncnc3c2cnn3-c2cccc(C)c2)cc1 -5%
Cc1ccc(-c2csc3nnc(SCC(=O)Nc4nsc(-c5ccccc5)n4)n23)cc1 -3.1%
CC(=O)N(C1=C(Cl)C(=O)c2ccccc2C1=O)c1ccc(Cl)cc1 13.9%
CC(C)OC1=C(Cl)C(=O)c2ccccc2C1=O 5.3%
O=c1oc2cc(O)c([N+](=O)[O-])cc2cc1-c1csc(-c2ccc(Cl)cc2)n1 6.8%
O=C(O)CCCCCN1C(=O)/C(=C\c2ccc(-c3ccc(Cl)c(Cl)c3)o2)SC1=S 1.8%
COC(=O)c1ccccc1NC(=O)c1ccccc1C 0.2%
COc1ccc(N=Cc2ccc(O)c(OC)c2)cc1 -0.9%
COc1cc(Br)c(/C=C2/SC(=S)NC2=O)cc1OC -0.6%
O=C(CSc1nc(O)c(Cc2ccccc2)c(=O)n1-c1ccccc1)N1CCOCC1 3%
COc1ccccc1CNC(=O)c1ccc(NC(C)=O)cc1 2.6%
CN1C(=O)c2oc3ccc(Br)cc3c(=O)c2C1c1ccncc1 (configuration not stated) 2.2%
O=C1NN(c2ccccc2)C(=O)/C1=C/c1ccc(-c2ccccc2)o1 7.9%
O=C(Nc1nncs1)c1cc(-c2ccccc2Cl)nc2ccccc12 1.9%
CCOC(=O)c1sc2ncn(C(C)C(=O)OCC)c(=O)c2c1C (configuration not stated) 0.5%
COc1cccc(C(=O)Nc2ccc(OC(F)(F)F)cc2)c1 3.1%
CN1C(=O)/C(=C\c2cc(Br)ccc2OCc2ccccc2)SC1=S 2.6%
COc1ccc(Cn2c3nc4ccccc4nc3c3c(=O)n(Cc4ccco4)cnc32)cc1 2.5%
CC(=O)c1ccc(NC(=O)c2ccc3c(c2)OCCO3)cc1 -4.6%
COc1ccc(C2NC(=S)NC(C)=C2C(=O)Nc2ccccc2)c(OC)c1 (configuration not stated) 1.7%
Cc1ccc(C(=O)O)cc1N1C(=O)c2ccccc2C1=O -1.1%
O=C(Nc1ccc(-c2nc3ccccc3[nH]2)cc1)c1ccc(Br)o1 8.1%
CCc1ccc(S(=O)(=O)Nc2ccc(OC(=O)c3ccc(Cl)cc3)cc2)cc1 0.4%
CC(=O)N(C1=C(Cl)C(=O)c2ccccc2C1=O)c1ccc(Br)cc1 21.1%
O=C(NCC1CCCO1)c1ccc(Cl)cc1 (configuration not stated) -0.2%
Cc1ccc(-c2ccccc2)n1-c1ccc(Cl)c(C(=O)O)c1 4.5%
COc1ccc(/C=N/NC(=O)c2cccc([N+](=O)[O-])c2)cc1Br -2.3%
O=C1NC(=O)N(c2ccc(Cl)cc2)C(=O)/C1=C/c1ccc(I)o1 23.6%
O=C(CCNS(=O)(=O)c1ccccc1[N+](=O)[O-])Nc1ccc(I)cc1 2%
O=C(O)c1cc(-c2ccc(C=C3C(=O)c4ccccc4C3=O)o2)ccc1O 47.2%
O=C(/C=C/c1ccc2c(c1)OCO2)NC1CC2CCC1C2 (configuration not stated) 3.3%
COn1c(C)c(C(C)=O)c2c3nonc3ccc21 -7.8%
Cc1ccc(S(=O)(=O)/N=C2/C=C(S(=O)(=O)c3ccc(C)cc3)C(=O)c3ccccc32)cc1 20.6%
CC(C)(C)c1ccc(OCC(=O)NC2CCS(=O)(=O)C2)cc1 (configuration not stated) 3%
Cc1cc(N)ccc1-n1c(C)ccc1C -1.5%
Cc1c(CCC(=O)O)c(=O)oc2cc(O)ccc12 2.4%
Cc1ccc2c(c1)C1C=CCC1C(c1ccc([N+](=O)[O-])cc1)N2 (configuration not stated) 3.4%
O=C(CSc1nc2ccc(N3C(=O)c4ccccc4C3=O)cc2s1)Nc1cccc([N+](=O)[O-])c1 14.1%
CN1C(=O)/C(=C2\SC(=S)N(CC(=O)O)C2=O)c2ccccc21 2%
N#Cc1c(N2CCCCC2)nc(N2CCCCC2)c2c1CCN(Cc1ccccc1)C2 3.8%
O=C(Nc1ccc(NC(=O)c2ccc(-c3ccc(Br)cc3)o2)cc1)c1ccco1 -1.3%
CCOCCOC(=O)C1=C(C)N(C)C(=O)NC1c1cc(Cl)c(O)c(OCC)c1 (configuration not stated) -5.1%
COc1ccccc1C=C1C(=O)NC(=S)N(c2ccccc2F)C1=O 3%
Cc1cc(=O)n2[nH]c(C)c(-c3ccc(Cl)cc3)c2n1 -8.5%
O=C(NC(Cc1ccccc1)C(=O)N1CCN(c2ccccn2)CC1)c1ccco1 (configuration not stated) -1.1%
CN1C(=O)NC(=O)/C(=C/c2ccc(-c3ccc([N+](=O)[O-])cc3Cl)o2)C1=O 12%
O=C1c2ccccc2-c2onc3c(Cl)cc(Sc4ccccc4)c1c23 3.9%
C=CCn1c(NC(=O)c2ccccc2)c(C#N)c2nc3ccccc3nc21 23.5%
O=C1/C(=C\c2cc3c(cc2[N+](=O)[O-])OCO3)SC(=S)N1c1ccccc1 5.2%
CCOc1ccc(-n2c(SCC(N)=O)nc3c([nH]c4ccccc43)c2=O)cc1 -3.1%
O=C(CCCN1CCC(c2ccccc2)C1)c1ccc2c(c1)OCCO2 (configuration not stated) -3.4%
CC(C)c1ccc(N2C(=O)NC(=O)/C(=C/c3ccc(I)o3)C2=O)cc1 12.4%
O=S(=O)(c1cc(Cl)cc(Cl)c1O)c1cc(Cl)cc(Cl)c1O -3.1%
CCOC(=O)c1c(NC(=S)NCc2ccccc2)sc2c1CCC2 0%
O=S(=O)(NCCOCCNS(=O)(=O)c1ccccc1)c1ccccc1 -1.6%
O=C(O)c1ccccc1-c1ccccc1/C=N/O -1.8%
O=C(c1ccc([N+](=O)[O-])cc1)N1CCN(Cc2ccccn2)CC1 1.2%
CCOCCOC(=O)c1cccc(NC(=O)/C=C/c2ccc(Cl)cc2Cl)c1 3.2%
O=C1NC(=S)N/C1=C\c1ccc(-c2cccc([N+](=O)[O-])c2)o1 0.1%
CN=C(Nc1ccc(F)cc1)SC1CC(=O)N(c2ccccc2F)C1=O (configuration not stated) 1.3%
COc1ccc([N+](=O)[O-])cc1NC(=O)c1ccc(N(C)C)cc1 1.4%
O=C(CN1C(=O)S/C(=C/c2ccccc2F)C1=O)Nc1ccccc1C(=O)O 6.5%
Cc1ccccc1C(=O)Nc1cccc(C(=O)Nc2ccccc2Cl)c1 0.2%
COc1cc(/C=C2\SC(NC(C)=O)=NC2=O)cc(Br)c1OC 3.2%
O=C1NC(=S)S/C1=C\c1ccc(-c2ccc(Cl)c(C(=O)O)c2)o1 10.9%
COC(=O)c1c(NC(=O)c2cncc(Br)c2)sc2c1CCC2 -14%
OCCCc1nc2ccccc2n1Cc1ccc2ccccc2c1 3.2%
Cc1cc(C)n(C(=O)Nc2ccccc2)n1 4.3%
CC(=O)Nc1ccc(NC2=C(Cl)C(=O)c3ccccc3C2=O)cc1 3.8%
Cc1ccc(-c2nc(CS(=O)CC(=O)NCCC(C)C)c(C)o2)cc1 (configuration not stated) -10.1%
O=C(O)c1cc(-c2ccc(/C=N/Nc3ccc([N+](=O)[O-])cn3)o2)ccc1Cl 7.3%
O=C(c1ncc[nH]1)c1ccccc1C(=O)N1CCOCC1 1.3%
CCN(CC)CC(=O)Nc1c(Br)ccc2c1OCO2 -11.8%
O=C1C(N2CCOCC2)=C/C(=N\S(=O)(=O)c2ccc(Cl)cc2)c2ccccc21 5.9%
O=C(NCCN1CCOCC1)c1cccc(S(=O)(=O)N2CCCCCC2)c1 -10.5%
Cc1ccc(S(=O)(=O)N(C)CCCC(=O)N2CCN(C=O)CC2)cc1 -5.2%
Cc1c(C#N)c2nc3ccccc3n2c(=O)/c1=C/c1sc2ccccc2c1O 4.2%
CCN1CCOC(c2ccccc2)C(C(=O)OC)C1C(=O)OC (configuration not stated) 49.2%
